Bioassay records: PubChem BioAssay, National Center for Advancing Translational Sciences (NCATS)
Pf growth 48h – inhibits P. falciparum growth in the first generation, 48 h; AID 504832; actives 5.9% (n = 310,000); Potency, µM (top dose mostly 28.7 µM), inactives show top-dose activity change, negative = inhibition, most hits filed as inhibitors; P. falciparum luciferase growth in erythrocytes, 48 h; further: potency means the concentration at half of the fitted maximal effect; on the % scale 0 is the no-effect control and ±100 the full control effect
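Parasite viability was followed by luminescence of a genomically integrated firefly luciferase. Cultures held 0.1% parasitemia at 2% hematocrit (final), incubated under 5% CO2 at 37 C.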
CHX counter – counter-screen for Shiga toxin inhibitors: cycloheximide protein synthesis inhibition; cell reporter, cycloheximide protein synthesis inhibition counterscreen; max response, %; actives 12% (n = 300,000); AID 2314; in the data active means max response mostly above about 13%, no sharp cut-off; inactive means mostly below about 14%; further: read at 38.3 µM for the half of the compounds with a filed dose; 0% is about no effect
AMA1-RON2 inh – inhibitors of Plasmodium falciparum AMA1-RON2 interaction | AlphaScreen AMA1-biotinylated RON2 peptide binding | Potency, µM (highest dose often 58.2 µM), inactives show top-dose activity change, negative = inhibition, actives largely listed as inhibitors | actives 0.2% (n = 360,000) | AID 720542;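 further: potency means the concentration at half of the fitted maximal effect; 0% = vehicle wells and -100% = peptide control; nearly all actives have a fitted effect of over 45% in size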
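AMA1 (3D7) with his tag at 25 nM final met compounds first, then biotinylated RON2 peptide at 25 nM; detection used donor plus acceptor beads, 10 µg/mL apiece, read by AlphaScreen after 30 min at room temperature.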
Pf growth 96h – P. falciparum growth inhibition at 96 hours. Potency, µM (doses to about 28.7 µM), for the others: top-dose activity change, negative = inhibition, usual class: inhibitors. P. falciparum luciferase reporter growth, 96 h. actives 6.9% (n = 320,000); further: potency means the concentration at half of the fitted maximal effect; on the % scale 0 is the no-effect control and ±100 the full control effect
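Plates of compound plus infected erythrocytes (2% hematocrit, 0.05% parasitemia final) incubate 96 hours, 37 C, 5% CO2. Detection reagent added; reduced luminescence from the parasites' luciferase reporter flags inhibition.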
Shiga toxin inh – Shiga toxin inhibition; Vero cells, Shiga toxin protein synthesis inhibition reporter; inhibition, % at 38.7 µM; actives 9.2% (n = 290,000); in the data active means inhibition mostly above about 28%, no sharp cut-off; inactive means mostly below about 43%; further: 0% is about no effect
SARS PLpro yeast – inhibitors of SARS-CoV papain-like protease in yeast. S. cerevisiae expressing SARS-CoV PLpro, growth rescue. Potency, µM (series often up to 32.9 µM), inactives show at the top dose activity, positive = growth rescue, actives largely listed as activators. actives 0.19% (n = 330,000); calls by dose curve; further: potency means the concentration at half of the fitted maximal effect; 0% is about no effect; nearly all actives have a fitted effect of over 55% in size
Starred values were filed as active, the others as inactive; ? = inconclusive; . = not tested or not shown; [ ] = dose if it differs, or a comment. Only some compounds are listed: those with a hit (about 19% of all), similar ones and a draw of the others. Unless noted, the call rests on the fitted dose curve; in most records, active means well fitted curve in the direction sought with a large enough effect; inconclusive means small, poorly fitted or top-dose-only effect, or another doubt; inactive means no such curve, though single readings can be large; an effect the other way counts as inactive or inconclusive.

SMILES	Pf growth 48h	CHX counter	AMA1-RON2 inh	Pf growth 96h	Shiga toxin inh	SARS PLpro yeast
C/C=C/c1ccc(OCC(=O)OCc2csc(Nc3ccc(C)cc3)n2)c(OC)c1	?	44*	-24%	-73%	91*	2%
CCn1c(SCC(=O)NC2CCCCC2)nc2ccccc2c1=O	52%	-3	4%	12µM*	2	-2%
Cc1ccc(-c2ccc(CN3C(CC(C)C)C(=O)N(Cc4cn(CC5CCCCC5)nn4)CCS3(=O)=O)cc2)cc1 (stereo not drawn)	.	.	-2%	.	.	.
CCOC(=O)c1c(C)n(S(=O)(=O)c2ccc(C)cc2)c2ccc(O)c(C(=O)O)c12	-11%	-2	-16%	0%	2	7%
Cc1cccc(N2CCN(C(=O)c3ccc4nc[nH]c4c3)CC2)c1C	1%	-5	11%	?	-3	-3%
CCOC(=O)C1CCN(C(=O)CCNS(=O)(=O)c2ccc3c(c2)CCN3C(=O)CC)CC1	?	2	4%	?	-4	-4%
COc1cc2[nH]c(-c3cccc(F)c3)cc(=O)c2cc1OC	?	-3	2%	?	-14	-16%
CC(=O)N1CCOc2ccc(S(=O)(=O)NCc3ccc(C)cc3)cc21	-23%	2	-9%	?	-7	18%
CCN(C(=O)CSc1nc2ccccc2n1CCc1ccccc1)C1CCS(=O)(=O)C1 (stereo not drawn)	-17%	-1	4%	.	-1	6%
CCCOc1ccc(N2C(=O)CC(N(CCc3ccccc3)C(=O)c3ccccc3)C2=O)cc1 (stereo not drawn)	1%	21*	16%	25%	14	0%
CCOC(=O)C1CCN(C(=O)C2CCN(c3nc4ccc(OC)cc4s3)CC2)CC1	?	-4	-12%	10µM*	29	-7%
Cc1ccc(NC(=O)C2OCCc3ccccc32)cc1Cl (stereo not drawn)	-7%	18*	13%	8.3µM*	58*	-3%
C=CCN=C1S/C(=C\c2ccc(N(C)C)cc2)C(=O)N1CC=C	-12%	45*	0%	-51%	59*	0%
COc1cccc(OC)c1C(=O)NC(=S)Nc1ccc(S(=O)(=O)Nc2nccs2)cc1	13µM*	-3	2%	11%	-4	0%
O=C(Nc1ccc2c(c1)OCCO2)C1CCN(S(=O)(=O)c2cccc3nsnc23)CC1	-26%	-1	10%	?	9	-2%
CCS(=O)(=O)N1Cc2ccccc2CC1C(=O)Nc1cccc(OC)c1 (stereo not drawn)	3%	24*	12%	?	124*	5%
COCC(=O)Nc1sc2c(c1C(=O)OC)CCCC2	0%	14	-7%	1%	13	-24%
O=C(Nc1ccccc1N1CCN(C(=O)c2ccccc2)CC1)c1ccc([N+](=O)[O-])o1	?	3	-6%	9%	26	4%
O=C(C1=C(O)C(=O)N(CC2CCCO2)C1c1cccc(Cl)c1)c1ccco1 (stereo not drawn)	27%	-2	0%	34%	-4	1%
Cn1nnnc1Sc1ncnc2scc(-c3ccccc3Cl)c12	12µM*	.	.	1.7µM*	.	3%
O=C(N/N=C\c1ccc(F)cc1)c1csnn1	50%	44*	-2%	67%	106*	4%
Cc1ccc(C)c(OCCC(=O)Nc2ccccc2C(=O)NC2CC2)c1	.	.	-5%	.	.	-5%
CC(C)[C@@H]1NC(=O)c2cc([N+](=O)[O-])cc(F)c2NCCC[C@@H](C(N)=O)NC(=O)[C@H](CO)NC1=O	24%	-3	.	9.3µM*	-7	0%
CCOC(=O)C1CCCCN1C(=O)c1cc2ccc(OC)cc2c2cc(OC)c(OC)cc12 (stereo not drawn)	.	.	5%	.	.	.
COCCNC(=O)CSc1nnc(-c2ccccc2)c(-c2ccccc2)n1	13%	9	13%	?	2	1%
SMILES	Pf growth 48h	CHX counter	AMA1-RON2 inh	Pf growth 96h	Shiga toxin inh	SARS PLpro yeast
COC(=O)c1cc(S(=O)(=O)N(C)C2CCCCC2)c[nH]1	15%	-1	5%	39%	-12	6%
CCN(CC)S(=O)(=O)c1ccc(S(=O)(=O)N2CCC(N3CCCCC3)CC2)cc1	-4%	-5	-19%	386%	11	7%
CSc1ccc(S(=O)(=O)N2CCC(C(=O)NCc3ccco3)CC2)cc1	1.7µM*	0	19%	?	27	16%
O=[N+]([O-])c1cccc(/C=N/NC2CCS(=O)(=O)C2)c1 (stereo not drawn)	18%	3	4%	20%	23	-1%
Cc1c(C(=O)OC2CCCC2C)[nH]c2c1C(=O)CCC2 (stereo not drawn)	-8%	48*	-17%	-15%	64*	-26%
O=C(N/N=C/c1ccc(F)cc1)c1cccc(NC(=O)c2ccc(F)cc2)c1	?	34*	-7%	?	100*	-5%
C[C@H]1CN=C(Nc2ccccc2)N1CC1CCCCCC1	?	-3	0%	24%	-8	3%
O=C(NCc1ccco1)c1cccc(F)c1	7%	2	10%	?	-3	.
CCC1CCCCN1C(=O)c1ccc(OC2CCN(C(=O)CCOC)CC2)cc1 (stereo not drawn)	-25%	16*	-3%	-20%	11	0%
COc1ccc(Br)cc1[C@H]1[C@@H]2C=CCC[C@@]2(C)C(=O)N1Cc1ccccc1	?	-3	-1%	12µM*	0	-18%
CSc1ccccc1OCc1cc(C(=O)NC(C)c2cnn(C)c2)no1 (stereo not drawn)	17%	13	-15%	?	-8	1%
O=S(=O)(c1cccc(C(F)(F)F)c1)c1ccc(O)cn1	.	.	-2%	.	.	.
COc1ccc(S(=O)(=O)N2CCOCC2)cc1NC(=O)CCCOc1ccc(C(C)=O)cc1	.	.	15%	.	.	.
O=[N+]([O-])c1ccc(O)c(C=Nc2cccc3ccccc23)c1	-25%	-3	38%	?	-3	-14%
Cc1ccc2nc(-c3ccccc3)nn2c1	.	.	1%	.	.	.
O=[N+]([O-])c1cccc(CN2CC=C(c3ccc(F)cc3)CC2)c1	-6%	1	-24%	10µM*	-4	-3%
Cc1ccc(S(=O)(=O)c2c(C)cc(C)nc2Oc2cccc(C(F)(F)F)c2)cc1	?	10	21%	?	-6	-6%
COc1cccc(-c2cc(=O)c3cc(NC(C)=O)ccc3[nH]2)c1	160%	17	-5%	128%	-3	3%
O=C(NCc1cccc2[nH]ccc12)C1CCC(=O)N(CCc2ccccc2)C1 (stereo not drawn)	-15%	12	-6%	?	7	1%
COc1cc(C)c(C(N)=O)c(OC)n1	1%	-1	-5%	-12%	-10	-3%
CC(=O)N1CCN(c2ccc(NC(=O)c3ccc([N+](=O)[O-])cc3)cc2)CC1	0%	-1	0%	-4%	10	-2%
CCCN(C(=O)CCSc1ccc(F)cc1)c1c(N)n(Cc2ccccc2)c(=O)[nH]c1=O	12µM*	1	-1%	4.7µM*	-8	-2%
COc1ccc(OC)c(CCNC(=O)CN2C(=O)COc3ccc(S(=O)(=O)N4CCOCC4)cc32)c1	14%	0	6%	-19%	-4	-1%
Cc1ccc(C(=O)/C=C/c2ccc3c(c2)OCO3)o1	48%	49*	-14%	0%	52*	-23%
CC(=O)Nc1ccc(Nc2ncnc3c2cnn3-c2ccccc2)cc1	135%	41*	3%	106%	50*	-2%
